The list is not random: actives were taken first. Their share in the collection is about 2.5%.
GALK inh: qHTS Assay for Inhibitors of Human Galactokinase (GALK): NCGC Sytravon Library Screen; Potency, µM (doses to about 57.5 µM), inactives show top-dose activity, negative = inhibition, most hits filed as inhibitors; P51570; recombinant GALK, Kinase-Glo ATP luminescence, 1 h; AID 1347072, 2019; 44,000 tested, under 10 active;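 further: plate controls were full GALK reaction for no effect and reaction lacking GALK for full effect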
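5 nM GALK; 35 uM ATP; 100 uM D-galactose; 20 mM HEPES pH 8.0, 5 mM MgCl2, 60 mM NaCl, 1 mM DTT, 0.01% BSA; 1 h RT; Kinase-Glo Plus luminescence.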
NTMT1 inhibitor: Primary qHTS for Inhibitors of N-terminal methyltransferase 1 (NTMT1): MTaseGlo Assay. 2.5% of 59,000 active. NTMT1 MTase-Glo SAH luminescence, purified enzyme. N-terminal Xaa-Pro-Lys N-methyltransferase 1 (Homo sapiens), Q9BV86. Potency, µM (series often up to 114 µM), for the others: at the top dose activity change, negative = inhibition, hits mostly inhibitors. AID 1645870, 2021;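 further: potency means the concentration at half of the fitted maximal effect; plate controls were DMSO vehicle for no effect and no enzyme for full effect; nearly all actives have a fitted effect of over 65% in size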
Target sequence (Q9BV86 whole entry, looked up): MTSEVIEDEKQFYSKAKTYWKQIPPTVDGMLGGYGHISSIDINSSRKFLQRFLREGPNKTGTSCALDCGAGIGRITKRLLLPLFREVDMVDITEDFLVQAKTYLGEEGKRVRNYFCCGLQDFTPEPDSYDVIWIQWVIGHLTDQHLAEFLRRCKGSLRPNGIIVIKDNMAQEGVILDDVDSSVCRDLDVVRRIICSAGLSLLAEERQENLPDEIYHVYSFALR
HTT promoter inh: Primary qHTS for Identification of Small Molecule Inhibitors of Huntingtin Promoter Activity | 0.93% of 48,000 active | Potency, µM (doses to about 57.5 µM), without a hit: at the highest dose activity change, negative = inhibition, actives largely listed as inhibitors | HEK293 HTT promoter firefly luciferase reporter, 24 h; further: potency means the concentration at half of the fitted maximal effect; nearly all actives have a fitted effect of over 50% in size
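HEK293 cells carrying firefly luciferase reporters were seeded at 2,500 per well in Opti-MEM and cultured for 24 h. They were then treated with compounds at up to 57.5 uM final for 24 h at 37 degrees C before Dual-Glo luminescence readout.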
HTT-AS promoter: Primary qHTS for Identification of Small Molecule Activators of Huntingtin-Antisense Promoter Activity | HEK293 HTT-AS promoter firefly luciferase reporter, 24 h; response scale: percent change from vehicle, -100% = no light | Potency, µM (titrated, usually from 57.5 µM), for the others: at the top dose activity change, positive = activation, usual class: activators | 0.24% of 48,000 active | AID 1508624, 2021; further: potency means the concentration at half of the fitted maximal effect; nearly all actives have a fitted effect of over 55% in size
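Quantitative HTS used concentration series of up to 57.5 uM final on HEK293 luciferase reporter cells, 24 h at 37 degrees C. Readout was Dual-Glo firefly luminescence.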
FH mod: Identification of activators of human fumarate hydratase by quantitative high-throughput screening; Fumarate hydratase, mitochondrial (Homo sapiens), P07954; FH coupled MDH/diaphorase resazurin fluorescence, 15 min; Potency, µM (titrated, usually from 79.9 µM), inactives show at the top dose activity change, negative = inhibition, usual class: inhibitors; 0.22% of 54,000 active; further: potency means the concentration at half of the fitted maximal effect; on the % scale 0 is the no-effect control and ±100 the full control effect; the screen sought activators but most active calls are inhibition curves; nearly all actives have a fitted effect of over 45% in size
Target sequence (P07954 whole entry, looked up): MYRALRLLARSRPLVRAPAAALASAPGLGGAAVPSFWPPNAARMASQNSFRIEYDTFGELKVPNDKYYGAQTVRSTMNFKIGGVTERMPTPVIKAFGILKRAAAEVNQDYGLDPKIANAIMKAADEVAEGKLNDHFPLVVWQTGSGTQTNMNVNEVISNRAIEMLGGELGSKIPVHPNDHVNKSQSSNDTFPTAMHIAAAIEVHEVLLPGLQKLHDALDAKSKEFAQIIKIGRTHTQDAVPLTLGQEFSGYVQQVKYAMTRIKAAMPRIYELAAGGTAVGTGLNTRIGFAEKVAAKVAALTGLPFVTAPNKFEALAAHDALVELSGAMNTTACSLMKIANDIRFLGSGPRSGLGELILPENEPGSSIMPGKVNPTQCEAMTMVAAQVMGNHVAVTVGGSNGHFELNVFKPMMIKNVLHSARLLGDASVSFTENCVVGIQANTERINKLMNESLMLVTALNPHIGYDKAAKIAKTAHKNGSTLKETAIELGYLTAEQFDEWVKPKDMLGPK
Active calls of the source: *; ? = inconclusive; nt = no result shown; ! = a repeat was not active; [ ] = remark or other dose. The call rests on the fitted dose curve; in most records, active means well fitted curve in the direction sought with a large enough effect; inconclusive means small, poorly fitted or top-dose-only effect, or another doubt; inactive means no such curve, though single readings can be large; an effect the other way counts as inactive or inconclusive.

SMILES | GALK inh | NTMT1 inhibitor | HTT promoter inh | HTT-AS promoter | FH mod
COc1cc(NC(=O)c2ccc(-c3nc(COc4ccccc4)c(C)o3)cc2)cc(OC)c1 | -0.9% | 4.8% | 14.1µM* | -47.8% | ?
Oc1ccc(/C=C/c2cc(O)cc(O)c2)cc1 | nt | 44.7µM*! | 7.0% | ? | ?
Cn1cc(/C=C/C(=O)c2cccc(F)c2)cc1/C=C/C(=O)NO | nt | -25.0% | nt | nt | nt
CCOc1ccc(NC(=O)c2ccc(F)c(S(=O)(=O)N(CC)Cc3ccccc3)c2)cc1 | -0.3% | 3.2% | 2µM* | -39.8% | -25.2%
CC[N+](CC)(CC)CCOc1cccc(OCC[N+](CC)(CC)CC)c1OCC[N+](CC)(CC)CC | nt | 8.91µM*! | -0.8% | -1.1% | -14.0%[53.3 µM]
Cc1ccc(-c2nc3ccccn3c2Nc2ccc3c(c2)OCCO3)o1 | 0.1% | 15.8µM* | -10.6% | 5.1% | -8.4%
CC(=O)N1CCCc2ccc(NC(=O)c3ccc(OC(C)C)cc3)cc21 | -1.1% | -3.2% | ? | -40.6% | 9.1%
COc1cc(CN(C(=O)c2ccc(OC(C)C)cc2)c2ccccn2)cc(OC)c1OC | -4.8% | 15.9% | 15.8µM* | -54.1% | -4.3%
COc1cc(C2CC(=O)c3c([nH]c(C(=O)OC4CCCC4)c3C)C2)cc(OC)c1OC (stereo unspecified) | -2.7% | -5.4% | 4.47µM* | -54.0% | -28.6%
CC(C)OC(=O)OCOP(=O)(COC(C)Cn1cnc2c(N)ncnc21)OCOC(=O)OC(C)C (stereo unspecified) | nt | 12.4% | nt | nt | ?
O=C(Nc1cc(Cl)cc(Cl)c1)c1ccc(F)c(S(=O)(=O)NCc2ccccc2Cl)c1 | 1.5% | 12.8% | ? | -31.9% | ?
Cc1ccccc1-c1noc(-c2nnn(-c3ccccc3C)c2N)n1 | ? | 25.5% | 78.5% | 0.708µM* | -2.6%
O=c1c2ccccc2nc2sc(Nc3ccc4c(c3)CCC4)nn12 | nt | -10.9% | nt | nt | nt
Fc1cccc(-c2ccc(Nc3nc(-c4ccncc4)nc4ccccc34)cc2F)c1 | nt | 2.3% | nt | nt | nt
Cc1oc(-c2ccc(C(=O)NCc3ccccc3Cl)cc2)nc1CN1CCc2ccccc21 | -1.7% | -4.3% | 14.1µM* | -34.4% | -13.5%
Cc1cccc(CNc2ncnc3ccc(-c4cccnc4)cc23)c1 | nt | -10.2% | nt | nt | nt
COc1cc(/C=C2\CCCN([C@@H](C)c3ccc(F)cc3)C2=O)ccc1-n1cnc(C)c1 | nt | 8.4%[57.5 µM] | nt | nt | -8.4%
N#Cc1c(-c2ccco2)no[n+]1[O-] | nt | 10.3% | nt | nt | nt
CCN(CC)CCOc1ccc(Cc2ccccc2)cc1 | nt | 31.6µM*! | -2.8% | 5.4% | 6.2%[53.3 µM]
CC(C)(C)c1ccc(CN2CCN(C(c3ccccc3)c3ccc(Cl)cc3)CC2)cc1 (stereo unspecified) | nt | -5.0%[57.5 µM] | nt | nt | 1.5%
O=C(c1ccccc1)c1ccccc1NC(=O)c1ccccc1C(=O)O | 2.9% | 6.7% | -15.7% | -5.5% | -14.0%
CNc1oc(-c2ccc3cnccc3c2)nc1C#N | nt | 2.1% | nt | nt | nt
CSc1ccc(CCNc2ncnc3onc(-c4ccc(Cl)cc4)c23)cc1 | 1.3% | 3.6% | 17.8µM* | -53.0% | -9.6%
Cc1ccc(Nc2c(-c3ccc(N(C)C)cc3)nc3ccccn23)cc1 | 3.1% | ? | 72.3% | 2µM* | ?
COc1cc(NS(=O)(=O)c2cc(Br)cc3c2N(C(=O)C2CC2)CC3)cc(OC)c1 | -2.1% | 7.1% | 15.8µM* | -96.2% | -16.5%
SMILES | GALK inh | NTMT1 inhibitor | HTT promoter inh | HTT-AS promoter | FH mod
Cc1c(C(=O)OCC2CC2)[nH]c2c1C(=O)CC(c1ccco1)C2 (stereo unspecified) | nt | -19.9% | nt | nt | nt
Cc1c(-c2ccccc2)oc2c(C(=O)OCCN3CCCCC3)cccc2c1=O | nt | ? | -7.2% | -19.4% | -3.1%[53.3 µM]
C=C1CCC2C(C)(C)CC(=O)CC2(C)C1CCC(C)CCO (stereo unspecified) | nt | 9.8%[57.5 µM] | nt | nt | ?
CNC(=O)[C@H]1O[C@@H](n2cnc3c(NCc4cccc(I)c4)ncnc32)[C@H](O)C1O (stereo partly specified) | nt | nt | nt | nt | -7.4%[53.3 µM]
COC(=O)c1ccc(OC(C)=O)c2ncccc12 | nt | 16.9% | nt | nt | nt
COC1=C(OC)C(=O)C(CCCCCCCCCCO)=C(C)C1=O | nt | ? | ? | -16.9% | 19.3µM*
Cc1cc(Nc2ncc3cc(-c4c(Cl)cccc4Cl)c(=O)n(C)c3n2)ccc1F | nt | 12.0%[57.5 µM] | nt | nt | 4.6%
Nc1nc(Nc2ccc3c(c2)CC[C@@H](N2CCCC2)CC3)nn1-c1cc2c(nn1)-c1ccccc1CCC2 | nt | 35.5µM* | nt | nt | nt
Cc1cc2c(C(C)C)c(O)c(O)c(C=O)c2c(O)c1-c1c(C)cc2c(C(C)C)c(O)c(O)c(C=O)c2c1O | nt | 20µM*! | ? | -88.7% | 28.2µM*!
N#Cc1cc(NC(=O)Nc2nnc(-c3ccncc3)s2)ccc1F | nt | -21.9% | nt | nt | nt
COc1ccc(C(CC(=O)Nc2ccc(C)c(C)c2)N2Cc3ccccc3C2=O)cc1OC (stereo unspecified) | 1.0% | -8.9% | -22.7% | -36.3% | -0.5%
CCc1cccc(C)c1Nc1c(-c2cccc(O)c2)nc2sccn12 | -3.2% | ? | -9.6% | -22.2% | ?
CC(C)=CC[C@@H](O)C1=CC(=O)c2c(O)ccc(O)c2C1=O | nt | 50.1µM*! | ? | -67.5% | -4.8%[53.3 µM]
COc1ccccc1-c1noc(-c2ccc(N3CCN(c4ccccc4)CC3)c([N+](=O)[O-])c2)n1 | -11.9% | ? | -16.3% | -14.2% | -11.6%
CCOC(=O)N[C@@H]1CC[C@@H]2[C@@H](C1)C[C@H]1C(=O)O[C@H](C)[C@H]1[C@H]2/C=C/c1ccc(-c2cccc(F)c2)cn1 | nt | 26.1% | nt | nt | nt
COc1cccc(NC(=O)CC(=O)Nc2ccc3nc4n(c(=O)c3c2)CCCCC4)c1 | 7.4% | -0.1% | -8.9% | -3.1% | -7.6%
Cc1cccc(C)c1Nc1c(-c2ccc(O)cc2)nc2sccn12 | -7.4% | -8.2% | -13.3% | -16.4% | 31.6µM*
Cc1ccc(NC(=O)c2cccn2-c2nnc(N3CCCCC3)s2)cc1Cl | -1.2% | 79.4µM* | -18.2% | -15.7% | -17.7%

Screening data deposited in PubChem BioAssay by National Center for Advancing Translational Sciences (NCATS).
